Molecules are shown by their SMILES. Inconclusive results are not listed. The source made the active and inactive calls. Rule for the calls: active = hit-call score of the fitted dose curve at least 0.9, where 1 is the maximum; inconclusive = response in the unintended direction; inactive = score below 0.9.

Chain of Estrogen receptor (Homo sapiens) (P03372 whole entry, looked up): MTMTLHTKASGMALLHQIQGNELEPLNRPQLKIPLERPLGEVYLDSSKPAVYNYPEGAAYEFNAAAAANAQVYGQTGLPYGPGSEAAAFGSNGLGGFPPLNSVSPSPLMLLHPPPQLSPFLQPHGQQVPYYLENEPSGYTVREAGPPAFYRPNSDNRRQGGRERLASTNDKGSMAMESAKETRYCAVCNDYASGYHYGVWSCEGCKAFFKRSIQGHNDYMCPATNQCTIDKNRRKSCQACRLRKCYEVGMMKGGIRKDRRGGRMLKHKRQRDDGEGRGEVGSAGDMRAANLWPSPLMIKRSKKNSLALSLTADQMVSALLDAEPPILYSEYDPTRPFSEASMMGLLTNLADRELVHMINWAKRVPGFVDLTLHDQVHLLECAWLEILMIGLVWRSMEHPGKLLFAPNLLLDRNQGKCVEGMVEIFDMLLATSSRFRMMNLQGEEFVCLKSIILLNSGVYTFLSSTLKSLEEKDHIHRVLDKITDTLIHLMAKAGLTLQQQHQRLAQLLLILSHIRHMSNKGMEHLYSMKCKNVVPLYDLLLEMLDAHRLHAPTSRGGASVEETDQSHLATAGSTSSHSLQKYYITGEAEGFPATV

The test concerns the target Estrogen receptor (Homo sapiens) (UniProt P03372). The experiment in a line: ATG_hERa_EcoTox2: Attagene TRANS-FACTORIAL EcoTox-2 HepG2 Assay for human Estrogen Receptor (ER). The method, then:
ATG_EcoTox2 is a cell-based, multiplexed assay created by modifying the existing Attagene TRANS-FACTORIAL system to include a panel of nuclear receptors from some or all the following species: human (Homo sapiens), african clawed frog (Xenopus laevis), rainbow trout (Oncorhynchus mykiss), japanese medaka (Oryzias latipes), and zebrafish (Danio rerio). The ECOTOX2-FACTORIAL format uses HepG2, a human liver cell line, with measurements taken at 24 hours after chemical dosing in a 24-well plate. ATG_hERa_EcoTox2 is one of 29 assay components measured or calculated from the ATG_EcoTox2 assay. It is designed to make measurements of mRNA induction, a form of inducible reporter, as detected with fluorescence intensity signals by Reverse transcription polymerase chain reaction (RT-PCR) and Capillary electrophoresis technology.The assay endpoint ATG_hERa_EcoTox2 was analyzed in the positive analysis fitting direction relative to DMSO as the negative control and baseline of activity. Using a type of inducible reporter, measures of mRNA for gain-of-signal activity can be used to understand the reporter gene at the transcription factor-level as they relate to the gene ER. Furthermore, this assay endpoint can be referred to as a primary readout, because this assay has produced multiple assay endpoints where this one serves a reporter gene function. To generalize the intended target to other relatable targets, this assay endpoint is annotated to the nuclear receptor intended target family, where the subfamily is steroidal.
Human liver HepG2 cells are transiently transfected with multiple reporter transcription units (MRTUs) in 6-well plates using FuGene 6 reagent (Roche; 3 ml FuGene/1 mg DNA). The MRTU constructs are regulated by a cis-regulating element (promoter). Each RTU expresses a GAL4-UAS that regulates the transcription of a nearby target reporter gene sequence. A major difference between the CIS and TRANS system is that in CIS activities of endogenous TFs are measured, whereas the TRANS assay evaluates changes in activities of exogenous, chimeric NR-Gal4 proteins. […] At the end of 24 hour incubation, total RNA was isolated using TriZol reagent (Invitrogen). The isolated RNA is then reverse-transcribed using oligo(dT) primer and Mo-MLV reverse transcriptase (Invitrogen) with DNAse I (Ambion) treatment for 30 min. The one-tenth of the produced cDNA was amplified by PCR using Taq DNA polymerase (Invitrogen) and two reporter sequence-specific primers. The PCR products were fluorescently labeled by primer extension with 6-arboxyfluorescein (6-FAM) 5'-labeled reporter sequence-specific primer (2 min at 95 C, 20 s at 68 C and 10 min at 72 C) and these products were digested with 5U of HpaI (New England Biolabs) for 2h at 37 C. The fragments were purified using Qiaquick PCR columns (Qiagen), analyzed on an ABI 3130xL genetic analyzer (Applied Biosystems) with peak positions identified by using a set of X-rhodamine (ROX)-labeled MapMarker1000 molecular weight standards (BioVentures). The raw capillary electrophoresis data was processed using Attagraph software (Attagene).
Consider `CC(C)OC(=O)C(C)(C)Oc1ccc(C(=O)c2ccc(Cl)cc2)cc1`, for which the compound was classed as inactive. Regarding `Cc1c(C)c2c(c(C)c1O)CCC(C)(COc1ccc(CC3SC(=O)NC3=O)cc1)O2` (stereo unspecified), the compound was called inactive. Broadly, the AC50 is the concentration giving half of the maximal activity seen. For `CC(C)(Oc1ccc(CCNC(=O)c2ccc(Cl)cc2)cc1)C(=O)O`, the AC50 was 122 µM (active).

In the case of `C[C@]12C=CC(=O)C=C1CC[C@@H]1[C@@H]2C(=O)C[C@@]2(C)[C@H]1CC[C@]2(O)C(=O)CO`, the AC50 is 29.2 µM (active).

Consider `Cc1ccc(C)c(OCCCC(C)(C)C(=O)O)c1`, for which the AC50 was 50 µM (active). As for `Cc1cccc(Nc2cc(Cl)nc(SCC(=O)O)n2)c1C`, the outcome was inactive. In the case of `CC(c1cc2ccccc2s1)N(O)C(N)=O` (stereo unspecified), the AC50 was 50 µM (active). Consider `C=C(c1ccc(C(=O)O)cc1)c1cc2c(cc1C)C(C)(C)CCC2(C)C`, for which the compound was called inactive. Still for that read-out and setting: for `CC(C)(Oc1ccc(C2CC2(Cl)Cl)cc1)C(=O)O` (stereo unspecified) the value was “inactive”; for `C[C@@H]1C[C@H]2[C@@H]3CCC4=CC(=O)C=C[C@]4(C)[C@@]3(F)[C@@H](O)C[C@]2(C)[C@@]1(O)C(=O)COP(=O)(O)O`, “inactive”. In the case of `CN(CCOc1ccc(CC2SC(=O)NC2=O)cc1)c1ccccn1` (stereo unspecified), the outcome was inactive.

The values above are taken from PubChem BioAssay AID2284368 (EPA ToxCast).
